Smad3 inh: Smad3/FoxH1 peptide binding inhibitors, primary screen, biochemical, TR-FRET; Mothers against decapentaplegic homolog 3 (Homo sapiens), P84022; TR-FRET Smad3/Dy647-FoxH1 peptide binding, europium anti-His; inhibition, % at 25 µM; 0.29% of 88,000 active; AID 630, 2007;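 active = compounds that reduce the energy-transfer binding signal between the protein and its labelled peptide by more than half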;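 also: 0% = Smad3 plus labelled peptide maximal FRET and 100% = peptide-only background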
Target sequence (P84022 whole entry, looked up): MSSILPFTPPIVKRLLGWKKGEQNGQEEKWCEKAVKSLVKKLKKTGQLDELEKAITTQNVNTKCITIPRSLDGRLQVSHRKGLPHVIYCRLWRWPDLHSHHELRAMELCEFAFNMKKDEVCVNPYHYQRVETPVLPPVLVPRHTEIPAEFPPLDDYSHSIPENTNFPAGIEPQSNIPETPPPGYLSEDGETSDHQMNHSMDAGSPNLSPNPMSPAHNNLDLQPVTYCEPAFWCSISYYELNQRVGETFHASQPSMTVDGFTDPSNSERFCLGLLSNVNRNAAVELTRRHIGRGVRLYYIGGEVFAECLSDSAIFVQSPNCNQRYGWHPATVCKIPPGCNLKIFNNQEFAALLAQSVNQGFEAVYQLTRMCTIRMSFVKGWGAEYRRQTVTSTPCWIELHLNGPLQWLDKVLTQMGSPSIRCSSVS
Cav3 T inh: Cav3.2 calcium influx blockers – cell-based, Fluo-4 calcium fluorescence, FDSS, MLSMR library, primary screen; Voltage-dependent T-type calcium channel subunit alpha-1H (Homo sapiens), O95180; Cav3.2-expressing cells; active compounds read low; B-score at 10 µM; 4% of 100,000 active; AID 449739, 2010;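 active = single-dose well whose peak fluorescence ratio is a statistical outlier from its plate by either plate-standardised score or position-corrected B-score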
TNAP act mid DEA: human TNAP enzyme activators, primary screen, biochemical, luminescent, intermediate phosphate acceptor level; 64,000 tested, under 10 active; purified TNAP, CDP-star luminescence, 100 mM DEA, 30 min; active compounds read high; scale: 0 levamisole-inhibited, 1 vehicle-only enzyme; Alkaline phosphatase, tissue-nonspecific isozyme (Homo sapiens), P05186; AID 813, 2007; activation factor at 20 µM;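 active = activation factor of at least 2 at 20 µM, relative to controls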
hDAT+cocaine: changed hDAT dopamine uptake under cocaine IC80, either direction, primary screen, cocaine antagonist project, cell-based, LLC-PK1 hDAT, [14C]-dopamine uptake, MLSMR | LLC-PK1 hDAT cells, [14C]-dopamine uptake with cocaine IC80; actives deviate in either direction | B-score at 10 µM | 1.3% of 110,000 active | AID 449768, 2010;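 active = Z score or B-score, a plate-position-corrected score, falls beyond the plate's 99.7% confidence bounds, in either direction; inactive = both scores lie inside the 99.7% bounds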;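 also: scored against the spread of the other compound wells on the same plate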
PostGolgi yeast: phenotypic screen on post-Golgi transport, primary screen; post-Golgi transport phenotypic cell assay; inhibition, % at 10 µM; 0.9% of 98,000 active;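 also: yeast cells grown in 1536-well plates; yeast grown about 18 h at 30C before absorbance read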
PostGolgi ctrl: growth inhibition of yeast control strain, primary screen, counter-screen for post-Golgi transport modulator project; efflux-deficient yeast background strain, growth absorbance A615, 16 h; inhibition, % at 10 µM; 5% of 98,000 active; AID 738, 2007
* = called active by the depositor; / = not tested or not shown. A selection: hits, their analogues and other compounds. The true share with any hit is near 8.7%. Rule as the data show it, unless noted: active = inhibition above about 30%; inactive = the rest.

SMILES | Smad3 inh | Cav3 T inh | TNAP act mid DEA | hDAT+cocaine | PostGolgi yeast | PostGolgi ctrl
c1cn2c(NC3CCCC3)c(-c3ccc(N4CCOCC4)cc3)nc2cn1 | 8 | -0.58 | 1.1 | 1.3 | -1 | 4
COc1ccccc1-c1cc(C(=O)NCc2ccc(F)cc2)no1 | / | -0.89 | 0.8 | -0.61 | 4 | 59*
Clc1ccc(-c2nnc(-c3ccco3)o2)cc1 | 5 | -4.5* | 0.9 | -0.0046 | -1 | 1
Cc1cccc(OCCCCc2c(C)n[nH]c2C)c1 | -21 | -5.8* | 1 | -0.5 | 3 | 18
CC(=C/c1ccco1)/C=N/N1CCN(c2ccccc2)CC1 | 17 | -0.065 | / | 0.83 | 9 | 2
CCCCN(C)C(=O)C1CCN(Cc2ccc(OCc3ccccc3)cc2)CC1 | 2 | -3.6* | / | 0.35 | / | /
CCOC(=O)CC1COc2ccccc2N1C(=O)c1ccc(C)cc1 (stereo not given) | / | -1.4 | / | -0.15 | 9 | 4
CCc1nnc(SCC(=O)Nc2ccccc2)nc1CC | 2 | 0.59 | 0.8 | 0.79 | -4 | -1
Cc1ccc(S(=O)(=O)NCc2cccc([N+](=O)[O-])c2)cc1 | 14 | / | / | / | / | /
CSc1ncccc1C(=O)OCc1ccccc1 | 0 | -1 | 1 | 1.3 | -8 | -4
O=S(=O)(Cc1cc(Sc2ccc(Cl)cc2)nc(-c2ccccc2)n1)c1ccccc1 | -5 | -4* | / | -0.13 | -4 | -7
O=C(CSc1nc(-c2ccccc2)c(-c2ccccc2)[nH]1)N1CCN(S(=O)(=O)c2ccccc2)CC1 | 25 | -6* | / | 0.25 | 0 | 4
CCCCCC(=O)N1CC2(CC(c3cccc(NC(=O)COc4ccc(Cl)cc4)c3)=NO2)C[C@@H]1C(N)=O (stereo not given in full) | / | -1.1 | / | 3.1* | / | /
COC(=O)c1c(NC(=O)CSc2nnnn2-c2ccccc2)sc2c1CCCC2 | 0 | -0.89 | 0.8 | 2.2 | -3 | 22
CC(=Nc1ccc(C)c(C)c1)C1=C(O)CSC1=O | 11 | -0.25 | 0.9 | -0.3 | -8 | 9
Cc1ccc(OCC(=O)NNC(=O)c2cc3ccccc3o2)cc1C | / | 1.2 | / | -0.28 | 8 | 4
CC(C)OCCCNC(=O)CN1C(=O)CC(C)(C)S(=O)(=O)c2ccccc21 | -10 | -0.22 | 1 | -0.061 | -2 | 20
CCc1ccccc1N1C(=O)c2cccc3c(N4CCOCC4)c([N+](=O)[O-])cc(c23)C1=O | / | 0.69 | / | -0.19 | -6 | 11
c1cncc(-c2nc3ccccc3[nH]2)c1 | / | 0.047 | / | 0.68 | -1 | 11
O=C(NC1CCCCCCC1)c1ccc(S(=O)(=O)N2CCCC2)cc1 | 10 | 0.27 | / | 0.6 | 8 | 21
Cc1ccc(NC(=O)c2ccccc2)cc1 | -1 | 0.041 | / | 0.76 | 9 | 20
Cc1cccc(C)c1NC(=O)CSCc1cccc(CSCC(=O)Nc2c(C)cccc2C)n1 | 1 | 0.26 | / | -0.13 | -5 | 1
COc1cc(NC(=O)c2cnn3c(C)cc(C)nc23)c(OC)cc1Cl | 3 | 0.83 | 0.9 | -0.85 | 0 | 41*
O=C(CCCC(=O)NCC1CCCO1)NCC1CCCO1 (stereo not given) | 6 | 0.77 | 1 | -0.0079 | -6 | -4
C=C(C)Cn1c(=S)[nH]c2ccccc2c1=O | 4 | -0.12 | / | -0.83 | 3 | 6
SMILES | Smad3 inh | Cav3 T inh | TNAP act mid DEA | hDAT+cocaine | PostGolgi yeast | PostGolgi ctrl
CC1CCC(NC(=O)CN2CCCN(Cc3ccc(F)cc3Cl)C2=O)CC1 (stereo not given) | -3 | -3.9* | 0.9 | 0.065 | 8 | 3
Cc1nn(-c2ccccc2)c(=S)n1-c1ccccc1 | -1 | -0.99 | 1 | 1.6 | -17 | 6
CC(C)(C)c1ccc(S(=O)(=O)CCc2ccccn2)cc1 | 9 | 0.91 | / | -0.27 | -4 | 2
CC(C)c1nc(SCC(=O)N2CCCc3ccccc32)c2c(=O)n(C)c(=O)n(C)c2n1 | 5 | -3.3 | / | -0.3 | 10 | 35*
COc1ccccc1NC(=O)N(Cc1ccccc1)c1ccccn1 | 4 | -3.1 | 0.9 | 1.2 | 19 | 45*
Cc1cccc(OCC(=O)NNC(=O)c2cc3ccccc3oc2=O)c1 | / | -0.87 | / | -0.44 | -9 | -2
Cc1ccc(N2C(=O)C(Cl)=C(Nc3c(C)n(C)n(-c4ccccc4)c3=O)C2=O)cc1 | 11 | 1.1 | 1 | 1.1 | 20 | 33*
CCCCCn1c(SC(C)C(C)=O)nc2c1c(=O)[nH]c(=O)n2C (stereo not given) | 7 | / | 0.9 | 1 | -8 | 14
Nc1cccc(-c2nc3ccccc3s2)c1 | 10 | 0.039 | / | 0.27 | 1 | 31*
Cc1nn(-c2ccc(S(=O)(=O)O)cc2)c(O)c1N=Nc1ccc(-c2ccc(N=Nc3ccc4c(S(=O)(=O)O)cc(S(=O)(=O)O)c(N)c4c3O)c(O)c2)cc1O.[Cu].[Cu] | 101* | / | / | / | / | /
C=CCc1ccccc1OCC(O)CN1CCN(c2ccccc2OC)CC1 (stereo not given) | -13 | -3.3 | 0.9 | -0.71 | 13 | -10
O=C(Nc1ccc(Cl)c(C(F)(F)F)c1)c1ccco1 | 5 | -5.8* | 0.8 | 1.2 | 0 | 22
Cc1cc2cc(C=O)c(Cl)nc2cc1C | / | -5.9* | / | -1.2 | 3 | 10
OCCn1c(-c2ccc3c(c2)OCO3)csc1=Nc1ccccc1 | -1 | -5.4* | 0.9 | 0.41 | 5 | 24
CCN(CC)S(=O)(=O)c1ccc(NC(=O)CC(NC(C)=O)c2ccccc2)cc1 (stereo not given) | 13 | -0.33 | / | -0.055 | -7 | 40*
O/N=C(\c1ccc(Cl)cc1)c1ncc(C(F)(F)F)cc1Cl | -19 | -6.1* | / | -0.1 | 1 | 14
O=C(CSc1nnc(CNC(=O)c2cccs2)o1)Nc1cccc(C(F)(F)F)c1 | 3 | -5.5* | 1 | 0.21 | -7 | 10
N#Cc1cccc2cnccc12 | 12 | 0.55 | 0.9 | -2.9* | 3 | -1
Cc1ccc(Cn2nc(C)c(NC(=O)c3cc(-c4ccc5c(c4)OCO5)on3)c2C)cc1 | 7 | -5.3* | 1 | 1.3 | -2 | 13
O=C1C(Nc2ccccc2)=C(N2CCCCC2)C(=O)c2ccccc21 | / | 0.6 | / | -5* | 10 | 9
CN(c1ccccc1)S(=O)(=O)c1ccc(NC(=O)C2CCCCC2C(=O)O)cc1 (stereo not given) | / | -0.67 | / | -0.11 | -3 | 0
Cc1cccc(N=c2oc3cc(O)ccc3cc2C(N)=O)c1 | 5 | 0.51 | 0.8 | 2.2 | 12 | 18
Cc1cccc(C)c1NC(=O)CS(=O)CC(=O)NC1CCN(Cc2ccccc2)CC1 (stereo not given) | 14 | -0.42 | 1 | 0.99 | -7 | 0
O=C(CSc1nnnn1-c1ccccc1)CSc1nnnn1-c1ccccc1 | / | -0.029 | 0.8 | 1.4 | 8 | 20
